Screening results: PubChem, Broad Institute
CD40 NFkB inh = CD40 pathway inhibition in BL2 cells. BL2 NF-kB luciferase reporter, CD40L-induced, 4 h. inhibition, % at 10 µM. actives 0.94% (n = 83,000). AID 1053188;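 active means mean inhibition of at least 50% with a set share of replicates also reaching that level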;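 further: 0% = neutral control wells and 100% = IKK inhibitor VII at 50 µM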
Starred values were filed as active, the others as inactive; ! = a repeat was not active; [ ] = dose if it differs, or a comment. This is one part of a sample in which hits are shown more often than they occur.

SMILES	CD40 NFkB inh
CCCC#Cc1ccc([C@H]2[C@@H](CO)N(C(C)=O)[C@H]2CNC(=O)C2CCCC2)cc1	3
O=C(Nc1nccs1)[C@@H]1[C@@H](CO)[C@@H]2Cn3c(cccc3=O)[C@H]1N2C(=O)C1CC1	-9[25 µM]
CCOC(=O)c1c(C)c(C(=O)N2CCN(c3ccccc3)CC2)c(C)n1C	8
CNC(=O)C[C@H]1CC[C@H]2[C@@H](COc3ccc(NC(=O)Nc4ccc(C#N)cc4)cc3C(=O)N2C)O1	-4[25 µM]
COc1ccc2c3c([nH]c2c1)[C@H](CO)N(Cc1ccc(F)cc1)CC31CN(Cc2ccccn2)C1	8
COc1ccccc1CN(C)C[C@H]1OCc2ccccc2-c2c(n(C)c3ccccc23)C(=O)N([C@H](C)CO)C[C@@H]1C	0[25 µM]
Cc1noc(C)c1S(=O)(=O)Nc1ccc2c(c1)C(=O)N([C@H](C)CO)C[C@H](C)[C@@H](CN(C)C(=O)Nc1cccc3ccccc13)OCCCC[C@@H](C)O2	0[25 µM]
Cc1cc(C(=O)COc2cccnc2[N+](=O)[O-])c(C)n1Cc1ccco1	-20
C[C@H]1CN([C@@H](C)CO)C(=O)CCCn2cc(nn2)CO[C@H]1CN(C)C(=O)Nc1cccc(Oc2ccccn2)c1	2[25 µM]
COc1cc(OC)c(OC)cc1/C=C/c1ccnc2ccccc12	-1
CNC(=O)C[C@H]1CC[C@@H]2[C@H](COC[C@@H](O)CN2Cc2ccccc2F)O1	-13[25 µM]
CCCNC(=O)[C@H]1[C@H](CO)[C@H]2Cn3c(ccc(-c4cccc(OC)c4)c3=O)[C@H]2N1Cc1nccs1	-9[25 µM]
c1ccc2nc(-c3nc4ccccc4o3)ccc2c1	82*
CCOC(=O)c1c(SCCN2CCCC2)n(-c2ccccc2)c(=S)n(-c2ccccc2)c1=O	51*
N#C[C@H]1[C@@H](c2ccccc2C2=CCCCC2)[C@H](CO)N1S(=O)(=O)c1ccccc1	11[25 µM]
O=C(COc1cccnc1[N+](=O)[O-])Nc1c(Cl)cccc1Cl	5
COCC(=O)N1[C@H](C#N)[C@@H](c2ccc(-c3cccc(F)c3)cc2)[C@@H]1CO	-23[25 µM]
C=C(CN(C)C)C(=O)c1ccc(C)cc1C	93*
COc1ccccc1S(=O)(=O)N1CC[C@H]2[C@H](CO)Nc3ccc(-c4ccccc4F)cc3[C@H]21	-35[25 µM]
COc1ccccc1CN(C)C[C@H]1OCc2ccccc2-c2ccccc2C(=O)N([C@@H](C)CO)C[C@H]1C	-8[25 µM]
Nc1ncnc(Nc2ccccn2)c1[N+](=O)[O-]	8
N#CC1(NC(=O)Cn2ncc(Cl)c(Cl)c2=O)CCCCC1	119*
C[C@H](CO)N1C[C@H](C)[C@H](CN(C)S(=O)(=O)c2ccc(C(F)(F)F)cc2)OCc2ccccc2-c2c(n(C)c3ccccc23)C1=O	2
O=C(C[C@@H]1C[C@@H]2c3cc(NC(=O)C4CCOCC4)ccc3O[C@@H]2[C@H](CO)O1)NCCN1CCCCC1	-12[25 µM]
O=C(C(=Cc1ccccc1)CN1CCCCC1)c1ccccc1	73*
SMILES	CD40 NFkB inh
CCC(=O)N1CCCCN2[C@H](CO)[C@H](c3ccc(/C=C/c4ccccc4)cc3)[C@@H]2C1	10[25 µM]
C=C1C(=O)OC2C=C(CO)CCC=C(CO)CC(OC(=O)C(C)C)C12 (centres undefined)	87*
COc1ccc(N2CCN(C(=O)Cn3c(=O)[nH]c4ccccc4c3=O)CC2)cc1	29*
Nc1ccc(C(=O)NNC(=O)C2COc3ccccc3O2)cc1[N+](=O)[O-] (centres undefined)	2
COc1cc(/C=N/n2cnnc2)ccc1OC(=O)c1cccnc1	19
COc1ccc2c3c(n(C)c2c1)[C@H](CO)N(C(=O)Cc1ccccn1)CC31CCN(C)CC1	4[25 µM]
O=S(=O)(CCS(=O)(=O)c1ccccc1)c1ccccc1	2
Cc1cc(C)c2c(N)c(C(=O)NN)sc2n1	-14
Cc1ccc2oc(-c3cccc(NC(=O)C4CCCO4)c3)nc2c1 (centres undefined)	-27
O=C(Cn1ncc(Cl)c(Cl)c1=O)NC1CCCCC1	97*
CS(=O)(=O)Nc1ccc2c(c1)[C@@H]1C[C@@H](CC(=O)NC3CCCC3)O[C@H](CO)[C@@H]1O2	-1[25 µM]
O=C1c2ccccc2-c2c1cccc2C(=O)N1CCOCC1	11
O=C(CC(F)(F)F)N1C[C@@H]2[C@H](c3ccccc31)[C@@H](CO)N2C(=O)C1CC1	2
COC(=O)c1cc(-c2ccc(C)o2)nc2ccccc12	-37
CCOC(=O)c1nc(S(C)(=O)=O)ncc1Cl	108*
O=C(C[C@H]1CC[C@H]2NC[C@H](O)COC[C@@H]2O1)NCc1ccc2c(c1)OCO2	-4[25 µM]
C#C[C@]1(O)CC[C@H]2[C@@H]3CCc4cc(OC5CCCC5)ccc4[C@H]3CC[C@@]21C	52*
Cc1ccc(C(=O)NCCN(C)C)cc1C	12
COc1ccc(S(=O)(=O)Nc2ccc3c(c2)OC[C@H](C)NC[C@@H](C)[C@@H](OC)CN(C)C3=O)cc1	-6[25 µM]
CCC(=O)N1[C@H](C#N)[C@H](c2ccccc2-c2ccccc2)[C@H]1CO	1[25 µM]
S=C(NCc1ccc(Cl)cc1)N1CCN(c2ccccn2)CC1	6
CNC[C@H]1Oc2ccc(N(S(C)(=O)=O)S(C)(=O)=O)cc2C(=O)N(C)C[C@@H]1C	-1
COCCNC(=O)[C@@H]1[C@@H](CO)[C@@H]2Cn3c(ccc(-c4ccccc4F)c3=O)[C@H]1N2S(C)(=O)=O	-8[25 µM]
Cn1nnnc1SCC(=O)N1N=C(c2cccs2)CC1c1cccs1 (centres undefined)	-29
C[C@H](C(=O)N(C)C[C@@H]1OCc2ccccc2-c2ccccc2C(=O)N([C@H](C)CO)C[C@@H]1C)c1ccccc1	0
SMILES	CD40 NFkB inh
C[C@@H]1CN([C@@H](C)CO)C(=O)c2ccccc2-c2ccccc2CO[C@@H]1CN(C)Cc1cccnc1	-16[25 µM]
COc1ccc(S(=O)(=O)N(C)C[C@H]2OCCCC[C@H](C)Oc3ccc(NS(=O)(=O)c4ccc(Cl)cc4)cc3C(=O)N([C@H](C)CO)C[C@H]2C)cc1	-3
COc1cccc(S(=O)(=O)N2C[C@@H]3N[C@H](C2)C3c2ccc(/C=C/c3ccccc3)cc2)c1 (some centres undefined)	46*!
COc1ccc(CNC(=O)N(C)C[C@H]2OCc3ccccc3-c3ccccc3C(=O)N([C@H](C)CO)C[C@H]2C)cc1	-10[25 µM]
O=C(C1CCCC1)N1CC(=O)N2[C@H](C1)[C@H](c1ccc(C#CCc3ccccc3)cc1)[C@@H]2CO	24
N#Cc1cccc(-c2ccc(C3[C@@H]4CN(S(=O)(=O)c5ccccc5)C[C@H]3N4)cc2)c1 (some centres undefined)	-5
COc1ccc(OCC(=O)OCC(=O)N2C(C)CCCC2C)cc1 (centres undefined)	7
Cc1cc(C(=O)Nc2c(C)n(C)n(-c3ccccc3)c2=O)c(C)o1	5
C/C=C/c1ccc([C@@H]2[C@@H](CO)N(C(C)=O)[C@@H]2CN(CC)C(=O)CN(C)C)cc1	-1[25 µM]
C[C@@H]1CN([C@H](C)CO)C(=O)c2ccccc2-c2ccccc2CO[C@@H]1CN(C)Cc1ccccc1C(F)(F)F	83*[25 µM]
C[C@H](CO)N1C[C@H](C)[C@H](CN(C)Cc2cccc3c2OCCCO3)OCc2ccccc2-c2c(n(C)c3ccccc23)C1=O	-29[25 µM]
CN1C(=O)c2cc(NC(=O)Nc3ccc(Cl)cc3)ccc2OC[C@H]2O[C@@H](CC(=O)NCCN3CCCCC3)CC[C@@H]21	-3[25 µM]
